Screening data: PubChem, several laboratories
LGR2 antag: Drosophila LGR2 receptor signaling inhibition; 380,000 tested, 0.35% active; HEK293 LGR2, CRE-luciferase, bursicon-stimulated, 4 h; inhibition, % at 9.99 µM; AID 720647;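 active = drop in luminescence signal, shown as inhibition above about 50% in the replicate tests, limit read from the data, passing the limit was not always enough; inconclusive = probably only some replicates passing the limit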;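 note: agonist challenge used bursicon conditioned medium at about half maximal strength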
TROY signal inh: inhibitors of TROY-dependent NF-kB signaling | Q293 LMP1-TROYcd NF-kB luciferase reporter, 4 h | 360,000 tested, 0.98% active | inhibition, % at 10 µM | AID 1347056;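 active = compounds whose plate-normalised and pattern-corrected inhibition of the luciferase reporter signal at the single screening dose is 50% or more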
KKLEB tox: counter-screen for CF NF-kB inhibitors: cytotoxicity; KKLEB CF airway cells viability, ATPlite luminescence, overnight; active compounds read low; cells stimulated with P. aeruginosa culture filtrate; 360,000 tested, 0.36% active; AID 602141; activity change (cytotoxicity), % at 5 µM;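 active = corrected activity change at or below -50% at 5 µM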
EWS-Fli block: EWS/Fli transcriptional activity inhibition | A673 NR0B1-luciferase reporter, viability-normalised | inhibition, % at 12.6 µM | 350,000 tested, 0.67% active;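 active = mean inhibition of at least 50% after viability correction, with every replicate also passing that limit; inconclusive = mean reaches 50% but only one of two replicates passes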;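 note: firefly luciferase signal divided by Alamar Blue viability fluorescence both relative to DMSO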
TWEAK-Fn14 inh: blocks TWEAK-Fn14 interaction in a reporter cell assay. TWEAK-stimulated Fn14 reporter cells, luciferase luminescence, 8 h. inhibition, % at 10 µM. 360,000 tested, 2% active. AID 1159606; in the data active = inhibition above about 50%
CF NFkB inh: inhibitors of cystic fibrosis induced NF-kB. inhibition, % at 5 µM. KKLEB NF-kB-GFP reporter, PAF-induced, GFP fluorescence overnight. 360,000 tested, 0.86% active. AID 588850;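 active = at least 50% inhibition at 5 µM, scaled per plate between neutral and stimulator controls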;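 note: PAF is a Pseudomonas aeruginosa culture filtrate used as stimulus; plate controls were PAF-stimulated DMSO wells for no effect and unstimulated DMSO wells for full effect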
* marks the source's active call; other numbers are inactive results; ? = inconclusive; nt = not tested or not shown. In the library only some 2.6% were active in any assay of this set; here they are far more common.

SMILES | LGR2 antag | TROY signal inh | KKLEB tox | EWS-Fli block | TWEAK-Fn14 inh | CF NFkB inh
C[C@@H]1CN([C@@H](C)CO)C(=O)c2cc(C#CC3CCCC3)cnc2O[C@H]1CN(C)Cc1ccncc1 | 7.2 | nt | nt | 6.6 | nt | nt
CCOc1ccccc1NC(=O)c1cc(C(=O)c2cc(Br)ccc2O)coc1=N | 15.8 | 59.4* | -10.1 | 0.3 | 2.4 | 26.2
CCOc1ccc(NS(=O)(=O)c2cc(C(=O)N3CCN(C(C)=O)CC3)ccc2Cl)cc1 | 10.2 | -0.5 | 4.7 | nt | 88.9* | 17.6
O=C(O)CSCC(=O)N1CCN(c2nc3cc(Cl)ccc3s2)CC1 | -26.6 | 5.1 | 2.1 | -3.2 | 61.6* | -8.4
CCCC(=O)Nc1ccc2c(c1)C(=O)N(C)[C@H]1CC[C@@H](CC(=O)OC)O[C@H]1CO2 | 6.2 | nt | nt | 11.5 | nt | nt
CCOC(=O)N1CCN(C(=O)CSc2ccc(-c3ccc(OC)c(OC)c3)nn2)CC1 | -17.7 | -9.8 | -2.4 | -3.6 | -6.5 | -3.4
CCc1ccc2nc(N(CCCN(C)C)C(=O)c3ccc(S(=O)(=O)N4CCc5ccccc5C4)cc3)sc2c1 | 2.0 | -87.3 | -97.6* | nt | -208.4 | 66.6*
COc1cc(/C=C2\SC(=O)NC2=O)ccc1Oc1ccc([N+](=O)[O-])cc1[N+](=O)[O-] | 9.8 | 33.5 | 3.3 | 15.5 | 62.8* | 2.5
CCC(=O)Nc1ccc2c(c1)C(=O)N(C)C[C@H](OC)[C@H](C)CN(Cc1ccncc1)[C@@H](C)CO2 | -9.7 | nt | nt | -5.2 | nt | nt
COC(=O)CC1(C(=O)OC)Oc2ccc(Br)cc2C(=O)N1c1ccc(Br)cc1Cl (stereo not given) | 14.0 | 6.5 | -2.0 | 10.9 | 6.9 | 15.5
Cn1nc(C(F)(F)F)c2cc(C(=O)Nc3ccc(F)cc3)sc21 | 4.3 | 8.8 | 13.9 | -2.4 | -33.5 | -5.3
COc1ccc(/C=C/C=O)cc1 | nt | nt | nt | -8.1 | nt | nt
Cn1cnc(S(=O)(=O)N2CC[C@@H]3[C@H](CO)Nc4ccc(-c5ccccc5)cc4[C@@H]32)c1 | -2.6 | nt | nt | -30.6 | nt | nt
CCCNC(=O)[C@H]1[C@H](CO)[C@H]2Cn3c(ccc(-c4cccnc4)c3=O)[C@@H]1N2C(=O)Nc1ccccc1 | -4.5 | nt | nt | -0.4 | nt | nt
CCOC(=O)Cc1csc(N/N=C\c2ccc(N(C)C)cc2)n1 | 2.4 | 44.9 | 8.8 | 22.7 | 72.8* | -5.3
CC(C)(CNC(=S)NCCc1ccccc1)CNC(=S)NCCc1ccccc1 | 33.2 | 37.6 | -14.0 | 16.8 | 55.8* | 2.7
CC1(C)CN(O)CCN1O | -2.8 | -23.2 | 5.2 | 73.4* | 2.4 | -9.3
CCc1ccc(C(=O)/C=C/c2cnn(C)c2C)s1 | nt | 67.4* | 9.5 | nt | 60.5* | -18.0
CNC[C@@H]1Oc2ccc(NC(=O)CCC(F)(F)F)cc2CC(=O)N([C@H](C)CO)C[C@@H]1C | 0.4 | nt | nt | 0.3 | nt | nt
CCS(=O)(=O)N1[C@@H](CO)[C@@H](c2ccccc2)C12CN(C(=O)C1CCCCC1)C2 | 14.9 | nt | nt | 3.2 | nt | nt
O=C(c1ccccc1F)N1C[C@@H]2[C@H](c3ccccc31)[C@H](CO)N2C(=O)Nc1ccccc1 | 3.9 | nt | nt | 10.8 | nt | nt
Cc1ccc(S(=O)(=O)N(C)C[C@H]2Oc3c(NC(=O)Nc4c(C)noc4C)cccc3C(=O)N([C@@H](C)CO)C[C@@H]2C)cc1 | -1.5 | nt | nt | 8.0 | nt | nt
CO[C@H]1CN(C)C(=O)c2cc(NC(=O)C3CCOCC3)ccc2OC[C@@H](C)N(C(=O)c2ccccc2)C[C@@H]1C | -2.8 | nt | nt | 2.8 | nt | nt
O=C(NCCCl)Nc1cc([N+](=O)[O-])ccc1Cl | 40.4 | 61.9* | 12.8 | -1.7 | -1.8 | 12.4
Cc1ccc2nc(NC(=O)c3cccs3)sc2c1 | nt | 23.2 | -15.0 | nt | 78.5* | 1.1
COC(=O)CCn1nnc(-c2ccc(C(C)C)cc2)n1 | nt | 50.3* | 10.3 | nt | 68.1* | -5.5
CSc1cccc2sc(NC(=O)C3=COCCO3)nc12 | -4.0 | -45.1 | 2.7 | -79.9 | -5.0 | -18.9
Cc1c(NC(=O)c2ccc(-c3ccccc3)cc2)cccc1C(=O)O | 56.2* | -49.5 | -1.7 | 30.6 | 34.9 | -9.0
